# According to PubChem BioAssay AID504842 (National Center for Advancing Translational Sciences (NCATS), 2011):
# About 100 (0.03%) of roughly 330,000 compounds were called active. Inconclusive results (about 1%) are left out. Calls come from the whole dose curve; as a rule, active = well fitted inhibition curve with a large enough effect; inconclusive = small, poorly fitted or top-dose-only effect; inactive = flat fitted curve, though single readings scatter. The list comes from a sample in which actives are over-represented; it also holds similar structures and randomly drawn compounds. Where a call stands in place of a potency, no number is given.
# System: Chaperonin Mm-Cpn (Methanococcus maripaludis)
# Assay: Inhibitors of TCP-1 ring complex (TRiC) of Methanococcus maripaludis (MmCpn): qHTS; note: nearly all actives have a fitted effect of over 80% in size;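 for potency: enzyme at 25 nM with ATP substrate at 10 µM during the reaction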
# Details: purified Mm-Cpn ATPase, ADP Transcreener TR-FRET; series mostly up to 76.9 µM
# Text: The eukaryotic chaperonin TRiC (for TCP-1 ring complex) is an essential and conserved chaperone required for the folding and activation of 10-15% of the proteins encoded by the human genome. […] The TRiC complex consist of two stacked 7-9 membered rings, each containing a central cavity. Substrates are folded within the cavity in an ATP-dependent manner. TRiC is a complex of eight different, essential proteins. As each of the genes encoding the eight subunits is essential for cell viability and no protocol has been developed to over-express this enzyme to high levels. That is why several groups studying the TRiC chaperonin have turned to the archaeal homolog of TRiC, Methanococcus maripaludis (Mm-CPN), and have used this enzyme as a model system for the study of the type II chaperonin family. Small molecule inhibitors of the Mm-CPN enzyme would be extremely useful to study the mechanism of chaperonin activity. Importantly, TRiC and Mm-CPN both require ATP hydrolysis for function. Furthermore, the ATP binding sites are highly conserved among these type II chaperonins. This provides us with an easy, well tested and straightforward assay to identify inhibitors of chaperonin activity. The Mm-CPN assay was developed in 1536-well plate format using the HTRF Transcreener ADP assay kit (Cisbio, Bedford, MA). This assay applied the time resolved fluorescence resonance energy transfer (TR-FRET) principle. ATP in the presence of Mm-CPN is converted to ADP + Pi. An antibody labeled with Eu3+-Cryptate specific and bound to ADP labeled with […] (d2) competes with the unlabeled ADP generated by Mm-CPN. The resulting TR-FRET signal is inversely proportional to the concentration of ADP in the sample. In this assay a reduction in TR-FRET signal is observed with ATP turnover. NIH Chemical Genomics Center [NCGC] NIH Molecular Libraries Probe Centers Network [MLPCN] MLPCN Grant: DA030554-01A1 Assay Submitter (PI): Judith Frydman, Stanford University
# Purified Mm-CPN was supplied by the laboratory of Dr. Judith Frydman. Protein samples were stored at -80C as single use aliquots. Protein was thawed in ambient temperature water bath and placed on ice once thawed. Buffer was prepared fresh day of screen. The buffer composition below was used to prepare the working solution of the Mm-CPN protein and ATP substrate. The buffer is comprised of 30 mM TRIS pH 7.4, 100mM KCl, 5mM MgCl2, and 1mM DTT. A final concentration of 25nM Mm-CPN and 10uM ATP per well were used in the screen. Instructions according to the manufacturer were followed for the ADP Transcreener kit. Used 1536 well Greiner white, medium binding (MB), solid bottom plates. Plates were read on the PerkinElmer EnVision plate reader using Excitation = 320 nm and Emission = […], 665 nm. Protocol- 1.Dispense 1.5ul per well of working [Mm-CPN] = 50nM (or 75 ng / well) 2.Spin plate at 1000 rpm for 30 seconds 3.23nl of compound transferred per well 4.Incubate at 37degC for 10 minutes 5.Dispense 1.5ul per well of working [ATP] = 20uM 6.Incubate at 37degC for 30 minutes 7.Dispense 3ul per well of Anti-ADP Cryptate / ADP-d2 mix (prepared as instructed by Cisbio) 8.Incubate at ambient for 30 minutes 9.Read using EnVision
# Potency is the fitted concentration of half-maximal effect.
Structure (SMILES),Potency,"activity, negative = inhibition"
CC(C)CNC(=O)/C=C/C(=O)O,inactive,
Cc1cc(NC(=O)/C=C/C(=O)N(c2ccccc2C)C(C(=O)NC2CCCC2)c2ccc(F)cc2)no1 (centres undefined),inactive,
O=C(CCC(=O)Nc1ccccc1)N/N=C/c1ccccc1F,inactive,
Cc1cc(S(=O)(=O)NCc2ccccn2)c(Cl)cc1Cl,inactive,
CCOc1ccccc1N1CCN(C(=O)c2ccc3[nH]c(C)c(C)c3c2)CC1,inactive,
CCc1ccc(Nc2nnc(SCC(=O)c3ccc4c(c3)NC(=O)CO4)s2)cc1,inactive,
Cc1cccc(N2CCN(S(=O)(=O)c3ccc4[nH]c(=O)c(=O)[nH]c4c3)CC2C)c1 (centres undefined),inactive,
CCOC(=O)c1ccccc1NC(=O)COC(=O)C(Cc1c[nH]c2ccccc12)NC(C)=O (centres undefined),inactive,
O=C(COC(=O)Cn1[nH]c(=O)c2ccccc2c1=O)Nc1ncc(Cl)cc1Cl,inactive,
C/C=N/N(c1ccccc1)c1ccccc1,inactive,
CCOc1ccc(NC(=O)CN(C)C(=O)c2cccc(S(=O)(=O)N3CCCC3)c2)cc1OCC,inactive,
CCCOC1CCCN(C(=O)c2cc(COc3cncc(Cl)c3)on2)C1 (centres undefined),inactive,
COc1ccc(-n2c(C)nn(CC3CC3)c2=O)cc1,inactive,
CC(C)OC(=O)C(C#N)c1nc2ccccc2nc1N1CCN(Cc2ccc3c(c2)OCO3)CC1 (centres undefined),inactive,
CCOC(=O)c1c(CNCc2ccccc2F)c2sc(C)cc2n1C,inactive,
CSCCC(NC(=O)c1ccccc1)C(=O)N1CCN(Cc2ccc(Cl)cc2)CC1 (centres undefined),inactive,
CCn1cc(C(=O)NCc2ccc(OC)cc2OC)c(=O)c2ccc(C)nc21,inactive,
CCOc1ccc(NC(=O)CN(C)C(=O)CSc2ccccc2)cc1OCC,inactive,
CCOCc1c(C(=O)N2CCN(Cc3ccc(Br)s3)CC2)oc2ccccc12,inactive,
CC(C)CNC(=O)C(=O)Nc1ccc(N(C)C)cc1,inactive,
O=C(CN1CCCSc2ccccc21)N1CCN(S(=O)(=O)c2ccccc2)CC1,inactive,
O=C(CSc1nnc(CN2CCCC2)n1-c1ccc(F)cc1)c1ccc2c(c1)OCO2,inactive,
CSc1nc2ccccc2cc1/C=C(\C#N)c1ccc(Cl)cc1Cl,inactive,
Cn1c(N)c(C(=O)COC(=O)c2cccc(S(=O)(=O)N3CCOCC3)c2)c(=O)n(C)c1=O,inactive,
O=C(Cn1nc([N+](=O)[O-])nc1Br)NC1CCCCC1,inactive,
Cc1cc(Cl)ccc1NNC(=O)c1snnc1C,inactive,
CSCC[C@H](NC(=O)CCCn1nnc2ccccc2c1=O)C(=O)O,inactive,

Structure (SMILES),Potency,"activity, negative = inhibition"
CCOC(=O)c1sc(NC(=O)CSc2nc3c(c(=O)n2-c2ccccc2)SCC3)c(C(=O)OCC)c1C,inactive,
O=C1OC2(CCCCC2)CC2=C1C1O[C@](c3ccsc3)(Cc3ccccc31)O2,,-2.46% [at 15.4 µM] (inactive)
CC(=O)Nc1cccc(C(=O)OCC(=O)NCc2cc(C)c(O)c(C)c2)c1,inactive,
CN(C)c1ccc(N/C=C/C(=O)C(F)(F)F)cc1,25.1 µM (active),
CCCN1CCn2c3c(c4cc(Br)ccc42)CCCC31 (centres undefined),inactive,
Cn1c2cc(B(O)O)sc2c2cnn(Cc3ccccc3F)c(=O)c21,inactive,
CC(C)C(NC(=O)c1c(F)cccc1F)C(=O)NCc1ccncc1 (centres undefined),inactive,
Cc1nn(-c2ccccc2)nc1C(=O)OCC(=O)N1CCCCC1C (centres undefined),inactive,
CCOc1ccccc1NS(=O)(=O)c1cc2c3c(c1)C(C)C(=O)N3CCC2 (centres undefined),inactive,
Cn1c(=O)n(C)c2cc(CNc3ccc(N4CCOCC4)c(C(=O)O)c3)ccc21,inactive,
CSc1nc(-c2ccco2)nn1C(=O)c1ccccc1Cl,inactive,
O=C(CCl)Nc1ccc(Sc2ccc(NC(=O)CCl)cc2)cc1,inactive,
CC(=O)N(C)c1ccc(NC(=O)C(F)(F)F)cc1,inactive,
Cc1ccc(S(=O)(=O)N(Cc2cccc([N+](=O)[O-])c2)C(=O)N2CCN(C)CC2)cc1,inactive,
CC1CCCCC1NC(=O)CSc1nnc(-c2ccncc2)n1CCCN(C)C (centres undefined),inactive,
FC(F)(F)c1ccc(CN2C[C@@H]3C(c4ccccc4)C4(c5ccccc5)CC3(C4)[C@H]2c2ccccc2)cc1 (some centres undefined),inactive,
CCOC(=O)Cc1csc(NC(=O)COc2ccc3c(C)cc(=O)oc3c2)n1,44.7 µM (active),
CCOC(=O)CN1C(=O)N[C@@H](c2ccc(Br)cc2)C(C(C)=O)=C1C,inactive,
c1csc(-c2nnc(COc3ccc4c(c3)OCO4)o2)c1,inactive,
CCOC(=O)Cc1csc(SCc2cc(=O)oc3cc(O)ccc23)n1,inactive,
Cc1cc(=O)oc2cc(OCC(=O)Nc3nnc(C4CC4)s3)ccc12,inactive,
CCCCc1ccc(NC(=O)CN2C(=O)NC(Cc3ccccc3)C2=O)cc1 (centres undefined),inactive,
CCCSC1=C(C#N)C(c2ccccc2C)C(C(=O)OC)C(=O)N1 (centres undefined),inactive,
COc1cccc(-n2c(N)cc(=O)nc2SCC(=O)Nc2cc(C)on2)c1,inactive,
CC(=O)Nc1cccc2c1[n+]([O-])c(C)c(C)[n+]2[O-],inactive,
CCCCN(CCCC)CCC(O)c1cc2c(Cl)cc(Cl)cc2c2cc(C(F)(F)F)ccc12 (centres undefined),inactive,
O=S(=O)(Nc1ccc(Oc2ncccn2)c(Cl)c1)c1ccc(F)cc1,inactive,
